The supplement of paper PMC6555819

Key:
Test in all cases: PBM binding z-score (relative to random genomic background probes); higher = stronger binding; sequences stand for … in GC…GCGATTGACAGCGTAGAATGAAGG
[1] = test system: RARb homodimer (NR concentration 270 nM)
How it was run: (§1)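 Probes were double-stranded and carried 34-nt variable regions with direct-repeat seeds, single-nucleotide variants, half-site ablations and random human genomic background sequences, printed on custom Agilent 4×180K protein-binding microarrays. Arrays were incubated 1 h with ligand-free nuclear receptor dimers in PBS pH 7.4, 2% milk, 0.02% Triton X-100, 1 mM DTT, 0.2 mg/mL BSA and 0.4 mg/ml salmon testes DNA. Antibodies against each partner (one per run) detected binding, and scanned fluorescence was regression-normalized. Binding z-scores use the random background probes as reference.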

[2] = test system: RARg:RXRa (NR concentration 270 nM, RXRa partner concentration 90 nM)
How it was run: as §1

[3] = test system: RARg homodimer (NR concentration 270 nM)
How it was run: as §1

[4] = test system: RXRa DBDmut IVT, anti-RXR (DBD mutation: RXRa K156A/R161A, NR concentration 90 nM)
How it was run: as §1

[5] = test system: RXRa homodimer (NR concentration 180 nM)
How it was run: as §1

[6] = test system: THRa:RXRa (NR concentration 90 nM, RXRa partner concentration 90 nM)
How it was run: as §1

[7] = test system: THRa homodimer (NR concentration 90 nM)
How it was run: as §1

[8] = test system: VDR homodimer (NR concentration 270 nM)
How it was run: as §1

Sequence	PBM binding z-score [1]	PBM binding z-score [2]	PBM binding z-score [3]	PBM binding z-score [4]	PBM binding z-score [5]	PBM binding z-score [6]	PBM binding z-score [7]	PBM binding z-score [8]
CGTCCAAGGTCCAAGGTCAGTGAAGAGATGACGG	3.34	2.9	3.28	1.38	2.23	2.99	1.89	1.73
ACCATTAGTTGAGACGAGGGCAACCGATAGGTTG	1.3	0.676	0.629	0.383	0.669	2.63	0.525	1.04
CAAACTAGGTCGCCGGAAGGTCAAAGTCCGCATG	4.43	6.47	4.32	1.22	4.39	3.68	1.44	2.39
CAAACTAGGTCAAGGTCAAACTCGGTTTGTGCCA	5.07	6.04	6.55	3.28	5.73	4.64	3.95	3.81
CGTCCAAGGTCAAGGCCAGTGAAAGAGACTCGAA	3.8	5.88	6.13	3.31	5.24	3.71	2.15	1.61
AGGATGAGGTTAAGATCAGGGAAACAGAATACAT	1.48	2.1	1.71	0.731	2.55	2.66	1.15	1.08
ATCCAAAGGTCGAAGGTGAGTATACCCACCCGAA	2.66	4.58	4.35	0.893	5.48	2.32	-0.204	0.849
TCTCGGAGGACACGAAGCTCAGAGCTTTCCAGAG	0.381	0.265	0.869	0.583	-0.175	1.23	0.177	-0.5
GCGACTGGGGCAACGCAGGTTACCATAAGGTTGG	1.32	0.851	0.785	-0.722	0.638	2.88	0.105	-0.176
CCTACTGGGCCACGCAAGGTCATTGATTCAGTGA	3.66	3.09	2.61	0.396	2.62	4.54	2.64	2.93
TTACCAAGGTGAAAGGTCGTTCATGCACGCCTTG	2.8	4.33	2.27	0.778	5.93	3.24	0.876	1.96
CCTTACGGGTCACGAGGTTATAGCCCGACGAGCG	4.11	6.07	5.36	1.81	6.74	3.65	1.07	2.03
GGAACGAGGGAATTCGAGTTGATAGCATGGCGAT	-0.928	-0.376	-0.201	-0.589	-0.105	0.1	-1.07	-0.525
CGAACTAGGTCATTGACTGGACAGTGAATAGTAA	2.56	3.72	4.26	2.1	2.58	2.25	0.595	0.943
TCTCGGAGGCCACGAAAGGTCAGAGCTCGACATC	4.92	4.88	5.06	0.746	4.3	4.02	0.552	0.735
CCTAGGAGGACAACAGGAGGTCAGAGCTGCCAGA	3.64	3.49	3.47	0.503	2.25	2.82	1.1	1.4
ATCTCTAGCTAACAAGTTCAGTGAAAGAGAGGAC	1.31	0.734	0.987	0.511	0.529	1	0.651	2.47
ACAGACAGGTGAGTGAACGTAACTCAGCTGGACG	-0.371	-0.0638	0.417	-0.336	0.275	-0.437	-0.967	-0.683
CCTTACGGCTCACGAGGTTATAGCACGACGAGCG	0.414	0.351	0.335	0.229	0.925	1.39	0.522	0.564

Sequence	PBM binding z-score [1]	PBM binding z-score [2]	PBM binding z-score [3]	PBM binding z-score [4]	PBM binding z-score [5]	PBM binding z-score [6]	PBM binding z-score [7]	PBM binding z-score [8]
CGTCAAAGTTCAACTAAGGTAATGTAAAGCACGC	4.29	5.86	6.53	4.51	5.18	5.18	1.31	3.69
AGAATGAAGTTACCAAAGATCAGGGAAACGCTTG	-0.995	0.125	0.206	-0.628	0.402	-0.228	-1.02	-0.257
AGAATTAGGTTATACGTAGATCAGGGAAGAAAGT	0.51	0.538	0.552	0.428	0.592	0.759	0.539	0.454
TTGCCTAGGTCAGATCGGGCCAGTATACGCTATA	2.16	2.77	3.6	0.0965	1.51	3.9	-0.108	-0.389
CCGACCGGGGCAAGGTTACCATAACGCACAGCCA	1.54	1.65	1.73	-0.596	1.39	1.64	0.837	0.12
CAGACTGGGGCATAAGGTTACCATAAGCCAGCCC	1.78	1.9	1.41	0.105	1.6	2	1.04	-0.0112
ACTAGTTGGTCAGCTGAGGTCATACACAATTCGG	3.89	3.68	3.38	1.89	3.86	4.94	4.75	4.31
TTACCTAGGTGAAGGTCGTTGATCCCTCTGTAGA	1.21	0.824	0.525	-0.143	1.29	1.9	0.379	0.61
CCAGACAGGTGAGAAGGTAACACAGCCTCGATTA	1.03	0.858	0.833	0.148	0.73	0.62	0.195	0.124
CAAACTACGTCAAAGGTCAAAGTCGAGCCAACCA	4.68	6.1	5.88	1.66	7.92	3.5	0.927	2.36
CCTTACGGGTCACGAGGTTATAGTACGACGAGCG	3.95	6.29	6	1.55	7.51	3.87	1.19	2.14
CCAGACAGGAGAGAAGGTAACTCAGCCTCGATTA	0.0999	-0.0304	0.0804	0.0336	0.0715	0.145	0.357	0.0493
AGAACGAGGGCACGCTGAGTTGATAGCCGAGTAG	1.22	1.94	2.15	1.99	1.39	1.89	0.0635	1.57
CAAACTAGGTTACAGAGGTCAAAGTCCGTGCGTA	4.97	6.01	5.51	2.53	7.1	4.14	2.24	5.09
GCTATTAGTCGAAAGGGCAACCGAATGATTCTCG	2.08	1.09	1.5	0.643	0.86	0.548	-0.36	0.289
TCTGCTACGTCAGTTGGTCAGCTAACGAGCTGCC	-0.763	-0.688	-0.884	0.0505	-0.761	-1.71	-0.995	-1.44
GCGGCTGGGGCATCAGCAGGTTACCATAACTTAA	1.16	0.705	0.632	-0.632	0.166	1.01	-0.483	-0.207
TCTTGTAGATCAGCACGTTAAGAAAGCTGGCCAA	-0.823	-0.246	-0.479	0.626	-0.185	-0.261	-0.422	-0.0275
CGAACTAGGTCATGCAGGACAGTGAATACATTGA	2.8	3.87	4.66	1.87	2.67	2.96	1.35	1.31

Sequence	PBM binding z-score [1]	PBM binding z-score [2]	PBM binding z-score [3]	PBM binding z-score [4]	PBM binding z-score [5]	PBM binding z-score [6]	PBM binding z-score [7]	PBM binding z-score [8]
TCTAGTAGTTGAAGGGCAACCGACGAGTCCGTTT	1.29	0.178	0.164	1.02	0.622	0.117	-0.38	0.676
TAGACTAGGTCATTGGGCCAGTATAGTACGCATC	2.75	3.47	4.19	0.824	2.44	2.45	0.646	1.26
TCTGCTAGGTCAACGATGGTCAGCTACTCTGCTA	3.48	4.25	5.24	0.833	2.64	3.04	0.776	-0.337
ACACGGAGGACAAAGGTCAGAGCTACGCCAGTGA	4.59	6.1	5.24	1.57	5.15	3.56	0.702	1.17
TCCTGTAGATCAACAGGAGGTTAAGAAAGATCGA	0.374	0.894	0.158	-0.0672	0.88	0.931	-0.958	-0.104
ACTACTTGGTCAGCTGAGGTCACACACAATTCGG	4.44	4.3	4.38	1.76	4.45	5.04	5.43	3.73
TCGAGTAGGTTAGGGGTATTCAGAATGGCGTCGA	0.614	0.141	-0.12	0.297	0.649	0.317	0.194	0.305
CAGCCTAGGTCAGGGCCAGTTTAGGAGGAACGTT	2.63	3.06	3.48	0.133	1.63	2.2	0.659	-0.142
GGTACGAGGGCATTCGAGTTGATAGCATGGCGAT	0.849	1.06	1.61	3.01	0.971	3.28	-0.337	3.68
AGTCAAAGTTCATCTAGGTAATGTAAGATATGCT	3.87	5.56	6.17	4.52	4.6	2.92	0.21	5.21
CCAGTCAGGTGAAAGGTAACTCAGTCTGGTACGC	0.929	1.2	0.727	0.124	1.42	1.95	1.04	-0.00335
CCTAGCTGGCCAATCTGGGTCACTCAAGGCTTGA	1.72	0.659	0.818	-0.0999	0.716	2.69	0.234	-0.441
TCTTGTAGATGAACAGGAGGTTAAGAAAGATCGA	0.252	0.473	0.0838	0.572	0.784	0.65	-0.383	-0.297
GCAGACAGGTGAAACGCAGGTAACACAGGGTGGC	0.0703	1.1	0.467	-0.772	0.886	1.26	-0.435	-0.401
ACTAGTTGGTCATCTGAGGTCACACACAATTCGG	4.29	4.22	4.23	1.93	4.26	5.17	5.44	4.23
ATCTCTAGGTAAAGTTCAGTGTAAGATCGATAGA	2.72	2.02	2.42	1.71	1.19	1.65	0.624	2.46
ACAGACAGGTGATGAAGCTAACTCAGGCTATCAT	-0.226	0.175	0.281	-0.327	0.256	0.425	-0.032	-0.132
TCACATAGGTAAATGCTAGGTGAAAGTCCGATCT	0.255	0.301	0.189	1.17	0.654	1.31	0.359	-0.199
CGTCCAAGGTAAGCAGGTCAGTGAAAGCGACGTG	2.25	1.08	1.44	-0.436	0.485	1.7	0.269	-0.407
